# KB-V1 MDR tox: KB-V1 MDR subline cytotoxicity; KB-V1 MDR cells viability, CellTiter-Glo, 72 h; Potency, µM (series often up to 46.1 µM), hits mostly cytotoxic; actives 3.4% (n = 400,000); also: % is scaled to controls: 0 for no effect and ±100 for the full control effect; nearly all actives have a fitted effect of over 60% in size
#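 Cytotoxicity toward P-gp-expressing KB-V1 cells was determined as loss of CellTiter-Glo luminescence after 72 h at 37 degrees C. Compounds were tested in quantitative HTS format across a concentration range, with curves fitted to normalized data.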
# 12-LOX inh: ALOX12 (human) lipoxygenase inhibition. P18054. purified 12hLO, xylenol orange hydroperoxide absorbance. Potency, µM (series often up to 108 µM), for the others: top-dose activity change, negative = inhibition, most hits filed as inhibitors. actives 1.1% (n = 580,000); also: % is scaled to controls: 0 for no effect and ±100 for the full control effect
# Target sequence (P18054 whole entry, looked up): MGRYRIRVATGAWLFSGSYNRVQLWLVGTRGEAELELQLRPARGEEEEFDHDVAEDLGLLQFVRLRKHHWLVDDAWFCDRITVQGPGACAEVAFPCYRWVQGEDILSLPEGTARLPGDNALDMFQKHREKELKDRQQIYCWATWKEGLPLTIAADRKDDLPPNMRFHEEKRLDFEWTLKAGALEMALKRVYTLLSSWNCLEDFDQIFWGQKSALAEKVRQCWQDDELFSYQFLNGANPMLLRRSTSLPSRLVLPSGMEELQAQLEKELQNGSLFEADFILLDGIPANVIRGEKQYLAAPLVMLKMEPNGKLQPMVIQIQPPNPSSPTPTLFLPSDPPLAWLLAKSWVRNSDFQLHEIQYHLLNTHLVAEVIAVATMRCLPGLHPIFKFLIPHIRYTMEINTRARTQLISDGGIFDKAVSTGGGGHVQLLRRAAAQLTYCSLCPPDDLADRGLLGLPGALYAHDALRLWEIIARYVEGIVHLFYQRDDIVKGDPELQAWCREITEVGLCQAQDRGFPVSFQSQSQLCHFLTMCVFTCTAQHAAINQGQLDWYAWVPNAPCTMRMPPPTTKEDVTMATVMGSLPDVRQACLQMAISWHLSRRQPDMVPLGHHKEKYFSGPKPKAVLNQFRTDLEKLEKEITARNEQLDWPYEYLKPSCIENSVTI
#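 Purified human 12hLO at 150 nM in 25 mM Hepes, 0.01% Triton X-100, pH 7.0, preincubated 15 min at room temperature with compound. Reaction started with 40 uM arachidonic acid, 30 min at room temperature. Hydroperoxide measured by Fe-xylenol orange, 573/405 nm absorbance ratio.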
# MCF10A rerep: induces DNA re-replication in MCF 10a normal breast cells; MCF 10A DNA re-replication, Hoechst nuclear intensity, 48 h; Potency, µM (top dose mostly 46.1 µM), for inactives: at the top dose activity, positive = re-replication, hits mostly activators; actives 2.9% (n = 350,000); AID 624296; also: % of control where 0% means no effect; nearly all actives have a fitted effect of over 50% in size
# KB-3-1 cytotox: kills parental KB-3-1 adenocarcinoma cells. KB-3-1 viability, CellTiter-Glo ATP luminescence, 72 h. Potency, µM (series often up to 46.1 µM), most hits filed as cytotoxic. actives 1.4% (n = 400,000). AID 1347075; also: % is scaled to controls: 0 for no effect and ±100 for the full control effect; nearly all actives have a fitted effect of over 60% in size
#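 Multi-concentration cytotoxicity screen in KB-3-1 cells grown in DMEM lacking phenol red with 10% FBS. After 72 h at 37 °C with compound, ATP-dependent luminescence was recorded.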
# PINK1 modulator: PINK1 expression modulation | PINK1 immunofluorescence, high-content cytometry, 24 h | Potency, µM (highest dose often 76.6 µM), for inactives: at the highest dose activation (PINK1 increase), hits mostly activators | actives 0.2% (n = 410,000); active = well fitted activation curve with a large enough effect; inconclusive = small, poorly fitted or top-dose-only effect; cell line not stated here; also: % of control where 0% means no effect; nearly all actives have a fitted effect of over 65% in size
#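 Stable cell line treated 24 h with compounds at 5 concentrations (CCCP controls), then fixed and immunostained for PINK1 plus nuclear and cell stains; PINK1 immunofluorescence quantified by laser-scanning microplate cytometry.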
# SW480 rereplic: DNA re-replication induction in SW480 cells. SW480 DNA re-replication, Hoechst DNA content imaging, 48 h. AID 624297. actives 1.8% (n = 340,000). Potency, µM (top dose mostly 46.1 µM), for the others: at the highest dose re-replication activation, hits mostly activators; also: % of control where 0% means no effect; nearly all actives have a fitted effect of over 55% in size
#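 Cells (250 per well) received 23 nL compound or DMSO by pin tool and were kept 48 hr at 37 C, 5% CO2. Nuclei were then stained with Hoechst for 40 min and scanned for DNA content.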
# An asterisk follows results filed as active; i = inactive; ? = inconclusive; · = not tested or not shown; ! = a repeat was not active; [ ] = remark or other dose. An excerpt weighted towards active compounds, which were near 5.8% of everything screened. Unless noted, calls follow the shape of the dose curve; as a rule, active = well fitted curve in the direction sought with a large enough effect; inconclusive = small, poorly fitted or top-dose-only effect, or another doubt; inactive = no such curve, though single readings can be large; an effect the other way counts as inactive or inconclusive. Potency is read from the fitted curve at half-maximal effect.
SMILES,KB-V1 MDR tox,12-LOX inh,MCF10A rerep,KB-3-1 cytotox,PINK1 modulator,SW480 rereplic
Cc1ccc(NC(=O)CN2C(=O)N/C(=C/c3cc(C)n(-c4cccc(C(=O)O)c4)c3C)C2=O)cc1,i,18µM*,-10%,i,0%,4%
CC1CCN(c2ccc(NC(=O)Cc3ccccc3)cc2)CC1,i,-4%,0%,i,4%,2%
CC#CC#Cc1cccc(=O)o1,?,-12%,18µM*,i,?,24%
CCNC(=S)N1CCN(S(=O)(=O)c2cccc(C(F)(F)F)c2)CC1,23µM*,?,4%,i,-1%,-1%
O=C(NCc1ccc(Cl)cc1)c1ccc(-c2ccccc2C(F)(F)F)o1,i,-8%,23µM*,i,?,0%
CCN1CCCc2cc(CN(CCN3CCOCC3)C(=S)Nc3cccc(C)c3)ccc21,i,-1%,5%,?,-1%,26%
CCC(=O)NN1CCN(c2ccncc2S(=O)(=O)N2CCCCC2)CC1,i,0%,-14%,i,1%,0%
O=C(CCN1C(=O)/C(=C/c2ccco2)SC1=S)Nc1ccc(O)cc1C(=O)O,i,?,-1%,i,-1%,-2%
CN(CC1COc2ccccc2O1)C(=O)c1cccc(S(=O)(=O)N2CCCC2)c1 (stereo unspecified),8.2µM*,1%,0%,i,0%,1%
Cc1c(C(=O)Nc2ccc3c(c2)OCCO3)sc2nc(-c3ccccc3)cn12,12µM*,-5%,-1%,?,-2%[38.3 µM],-1%
Cc1nn(C)c(C)c1NC(=O)C(C)OC(=O)c1ccc2c(c1)NC(=O)CS2 (stereo unspecified),·,2%,·,·,·,·
c1ccc(-c2cc3c(N4CCN(c5ccccc5)CC4)ncnc3s2)cc1,?,-16%,12µM*,i,0%,4%
CC(C)OCCCn1c(=N)c(C(N)=S)cc2c(=O)n3ccccc3nc21,?,?,9.2µM*,i,-4%,5.8µM*
COCCN1C(=O)C(=O)/C(=C(/O)c2ccc(OCC(C)C)c(C)c2)C1c1cccnc1 (stereo unspecified),·,-23%,·,·,·,·
CCn1c2c(c(=N)c3c1CCC3)CCC2,i,-1%,6%,i,3%,-3%
Cc1ccc(-c2csc(-c3nc(-c4cc(C)ccc4C)cs3)n2)c(C)c1,·,11%,·,·,·,·
O=C(Nc1ccc(NC(=O)c2cccs2)cc1)c1ccc(Cl)cc1,i,-11%,·,i,0%,·
COc1ccc(O)c(C(=O)c2coc(=N)c(C(=O)Nc3ccc(SC(F)F)cc3)c2)c1,23µM*,-16%,29%,i,?,0%
O=C(CNc1ccc2ccccc2c1)N/N=C/c1ccc([N+](=O)[O-])o1,i,-10%,2%,?,22%,?
CN(C)C=Nc1c(Br)cc(Br)c2nonc12,i,0%,-1%,i,11µM*,-3%
COc1ccccc1-c1c(C(F)(F)F)oc2cc(OCC(=O)Nc3ccccc3C(F)(F)F)ccc2c1=O,i,1%,4%,i,13%,-1%
CCCOc1ccc(-c2nc3c(c(=O)[nH]c(=O)n3Cc3ccccc3)n2CCO)cc1OCC,i,0%,-4%,i,15%,?
CCCCNC(=O)c1ccc(C)c(NC(=O)c2ccccc2)c1,·,0%,·,·,·,·
COc1ccc([N+](=O)[O-])c(S(=O)(=O)c2ccc(Cl)cc2)n1,i,-24%,3.7µM*,?,-1%,2.9µM*
Cc1cc(C)n2nc(C(=O)N/N=C/c3c4ccccc4cc4ccccc34)nc2n1,?,-11%,8.2µM*,i,12%,?
SMILES,KB-V1 MDR tox,12-LOX inh,MCF10A rerep,KB-3-1 cytotox,PINK1 modulator,SW480 rereplic
O=[N+]([O-])c1ccc(O)c(/C=N\N=C2c3ccccc3-c3ccccc32)c1,13µM*,10%,?,8.2µM*,10µM*,?
CCCn1nc(NC(=O)c2ccncc2)c2cc3ccccc3nc21,i,0%,5%,i,3%,1%
COc1ccc(-c2nc(-c3ccc(F)cc3)cs2)cc1,·,-26%,·,·,·,·
Cc1ccc(C)c(NS(=O)(=O)c2cc(C(=O)Nc3ccccc3-c3ccccc3)ccc2C)c1,4.6µM*,-9%,19%,?,-4%[38.3 µM],17%
CN(C)C1(CNC(=O)c2cccc(S(=O)(=O)NCc3ccccc3)c2)CCCCC1,i,-1%,9%,i,-2%,0%
COc1cccc(/C=N/NC(=O)COc2cccc3cccnc23)c1O,i,-8%,?,?,3%,13µM*
CSc1nc(-c2ccccc2)c(C#N)c(=O)[nH]1,i,-8%,0%,i,0%,-1%
CC1(C)C2CC=C(/C=N/NC(=S)NCCc3ccccc3)C1C2 (stereo unspecified),?,45µM*,?,?,7%,-1%
Cc1nn(CCc2nc(-c3ccccc3)cs2)c2[nH]c(=O)cc(C(F)(F)F)c12,·,7.1µM*,·,·,·,·
Cc1ccccc1-c1cc2nc(Nc3ccc(F)cc3)n(C)c(=O)c2s1,i,?,·,i,2%,·
Cc1ccc(NC(=O)c2ccc(S(=O)(=O)N3CCC(C)CC3)cc2)nc1,?,-7%,6%,26µM*,10%,-1%
CC1(C)Cc2c(sc3nc[nH]c(=O)c23)CO1,i,21%,-10%,i,2%,5.2µM*
OC(CN1CCNCC1)Cn1c2ccc(Br)cc2c2cc(Br)ccc21 (stereo unspecified),·,28µM*,·,·,·,·
COc1cc(C(=O)N2CCC(N3CCN(C)CC3)CC2)ccc1Nc1ncc2c(n1)N(C)c1ccccc1C(=O)N2C,·,-22%[57.4 µM],·,·,·,·
COc1cc2ncn(CCC(=O)N3CCSCC3)c(=O)c2cc1OC,·,59%,·,·,·,·
CC(=O)Nc1cccc(OCCCOc2cccc([N+](=O)[O-])c2)c1,9.2µM*,7%,8%,i,-3%,?
O=c1[nH]c(NCc2ccccc2)nc2c1CCC2,i,3%,1%,i,-1%,-7%
COc1ccc(/C(C)=N/NC(=O)c2nnn(-c3nonc3N)c2CN(C)c2ccccc2)cc1,i,-22%,4%,i,4%,-9%
CCCCCCCCCC[n+]1cccc2cc(Cl)ccc21,i,·,·,5.2µM*,?,·
Cc1ccc(Cl)cc1N1CCN(CCCNC(=O)c2ccc3nc(N4CCCCC4)sc3c2)CC1,16µM*,-15%,·,?,1%,·
CCOC(=O)c1cc(-c2ccccc2)sc1NC(=O)C(C)Sc1nnc(N)s1 (stereo unspecified),2.1µM*,-7%,?,?,-1%,?
Cc1ccc(C(=O)N/C(=C\c2ccc(-c3ccccc3[N+](=O)[O-])o2)C(=O)NCCN(C)C)cc1,?,26%,-2%,i,1%,2.9µM*
C=CCSc1nc2ccccc2n1C(=O)/C=C/c1ccc(OC)c(OC)c1,i,-4%,4.1µM*,?,1%[38.3 µM],?
CCOC(=O)C(=CNc1cc(C)ccc1[N+](=O)[O-])C(=O)OCC,?,-22%,-6%,i,1%,3%
